According to PubChem BioAssay (NCI):
“And” between values parts separate entries of the source, which are not always exact repeats. Equal values may be shown once. Compounds without any hit were thinned out: in the full panel of roughly 79,000, 15% have a hit. Some structures have more than one record in an assay (separate samples or runs), and their calls can disagree. The source made the active and inactive calls. Cut-off read from the data, not from the text of the source: active = growth inhibition above about 70%; inactive = the rest.

Columns and labels:
[1] = NCI Yeast Anticancer Drug Screen. Data for the rad50 strain (AID 155);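 note: 0% = growth of vehicle-only cultures of the same strain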; conditions: S. cerevisiae rad50 strain growth inhibition, stronger effect = higher value
Outline: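 Vehicle-treated cultures provide the reference for the growth inhibition reported for compound-exposed, repair-deficient yeast.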

[2] = NCI Yeast Anticancer Drug Screen. Data for the mec2-1 strain (AID 157); conditions: S. cerevisiae mec2-1 strain, stronger effect = higher value
Outline: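 Compounds were applied to mec2-1 yeast cells. Their growth was then compared with that of vehicle-treated cultures to give growth inhibition.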

[3] = NCI Yeast Anticancer Drug Screen. Data for the sgs1 mgt1 strain (AID 161);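 note: 0% = growth of cultures given vehicle only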; conditions: S. cerevisiae sgs1 mgt1 strain, stronger effect = higher value
Outline: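 This yeast growth screen uses a strain with defined DNA-repair lesions; compound-treated growth is compared with vehicle-treated growth.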

[4] = NCI Yeast Anticancer Drug Screen. Data for the cln2 rad14 strain (AID 165);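 note: 0% = growth equal to vehicle treated cultures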; conditions: S. cerevisiae cln2 rad14 strain, stronger effect = higher value
Outline: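 Strain: cln2 rad14 yeast, altered in cell cycle control and DNA damage repair. Read-out: growth inhibition vs vehicle.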

[5] = NCI Yeast Anticancer Drug Screen. Data for the bub3 strain (AID 167); conditions: S. cerevisiae bub3 mutant strain, stronger effect = higher value
Outline: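 Mutant yeast screening strain plus compound; vehicle-treated cultures serve as the 0% inhibition reference.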

[6] = NCI Yeast Anticancer Drug Screen. Data for the mlh1 rad18 strain (AID 175); conditions: S. cerevisiae mlh1 rad18 strain growth inhibition, stronger effect = higher value
Outline: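 A repair-deficient yeast strain is exposed to test compound, and growth is scored relative to vehicle-treated controls.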

[7] = at 5.0 µM (retest, dose inferred, filed as 0.5)
[8] = at 50.0 µM (retest, dose inferred, filed as 5.0)

Measured: growth inhibition

O=C1N(c2ccccc2)C(=O)N1c1ccccc1
inactive: [1]; [7] -8% | [1]; [8] -6% | [1]; at 50.0 µM 1.05% and 0.3% | [2]; [7] -19% | [2]; [8] -1% | [2]; at 50.0 µM 25.6% and -2.2% | [3]; [7] -11% | [3]; [8] 3% | [3]; at 50.0 µM 43.2% and -12.2% | [4]; [7] 20% | [4]; [8] 17% | [4]; at 50.0 µM 0.1% and -20.9% | [5]; [7] 14% | [5]; [8] 17% | [5]; at 50.0 µM 22.1% and -12.4% | [6]; [7] -16% | [6]; [8] -11% | [6]; at 50.0 µM 28.6% and 2.3%

Cc1cc(NS(=O)(=O)c2ccc(N=Nc3cc(N=Nc4ccc(S(=O)(=O)Nc5cc(C)nc(C)n5)cc4)c4c(NC(=O)C(Cl)Cl)cccc4c3OC(=O)C(Cl)Cl)cc2)nc(C)n1 (tested in a mixture with another compound)
active: [1]; [8] 76% | [2]; [8] 92% | [3]; [8] 79% | [4]; [8] 80% | [5]; [8] 90% | [6]; [8] 70%
-21.5% (inactive) and 77.2% (active): [5]; at 50.0 µM
-56.5% (inactive) and 81.5% (active): [6]; at 50.0 µM
inactive: [1]; [7] 16% | [2]; [7] 15% | [3]; [7] 8% | [3]; at 50.0 µM -23.1% and 69.2% | [4]; [7] 16% | [4]; at 50.0 µM -3.85% and 41.8% | [5]; [7] 21% | [6]; [7] 21%
29.9% (inactive) and 73.2% (active): [1]; at 50.0 µM
-17.1% (inactive) and 81.5% (active): [2]; at 50.0 µM

COC(O)C(=O)c1c2c(cc3c1CCC3)CCCC2 (centres undefined)
active: [1]; [7] 96% | [1]; [8] 100% | [1]; at 50.0 µM 81.1% | [2]; [7] 98% | [2]; [8] 99% | [2]; at 50.0 µM 88.4% | [3]; [7] 98% | [3]; [8] 99% | [3]; at 50.0 µM 89.1% | [4]; [7] 85% | [4]; [8] 100% | [4]; at 50.0 µM 91.7% | [5]; [7] 99% | [5]; [8] 100% | [5]; at 50.0 µM 90.5% | [6]; [7] 98% | [6]; [8] 100% | [6]; at 50.0 µM 92.5%

CSc1ncnc2c1ncn2C1OC(CO)C(O)C1O (centres undefined)
inactive: [1]; [7] 2% | [1]; [8] 9% | [1]; at 50.0 µM 8.95% and 3.25% | [2]; [7] -10% | [2]; [8] -1% | [2]; at 50.0 µM 14.7% and 17.6% | [3]; [7] -5% | [3]; [8] 1% | [3]; at 50.0 µM 3.1% and -2.35% | [4]; [7] -1% | [4]; [8] -3% | [4]; at 50.0 µM 38.9% and -38.6% | [5]; [7] -3% | [5]; [8] -7% | [5]; at 50.0 µM 0.05% and 13.2% | [6]; [7] 14% | [6]; [8] 0% | [6]; at 50.0 µM -10.1% and 1.6%

Oc1c(Cl)cc(Cl)c(Cl)c1Cl
active: [1]; [8] 94% and 98% | [1]; at 50.0 µM 85.2% and 98.3% | [2]; [8] 96% and 98% | [2]; at 50.0 µM 94.3% and 99.6% | [3]; [8] 98% and 86% | [3]; at 50.0 µM 80.5% and 99.3% | [4]; [8] 98% and 97% | [4]; at 50.0 µM 89.7% and 98.5% | [5]; [8] 85% and 96% | [5]; at 50.0 µM 88.8% and 99.1% | [6]; [8] 92% and 96% | [6]; at 50.0 µM 93.8% and 98.7%
inactive: [1]; [7] -2% and 11% | [2]; [7] 8% and 14% | [3]; [7] -3% and 3% | [4]; [7] 11% and -10% | [5]; [7] -3% and 39% | [6]; [7] 4% and 7%

O=C(CON1C(=O)c2ccccc2C1=O)c1ccccc1
active: [1]; at 50.0 µM 91.2% | [5]; at 50.0 µM 80.5% | [6]; at 50.0 µM 76.2%
inactive: [1]; [7] -3% | [1]; [8] 19% | [2]; [7] 8% | [2]; [8] 29% | [2]; at 50.0 µM 52% | [3]; [7] 6% | [3]; [8] 21% | [3]; at 50.0 µM 55.1% | [4]; [7] -5% | [4]; [8] -8% | [4]; at 50.0 µM -3.15% | [5]; [7] -7% | [5]; [8] 32% | [6]; [7] -16% | [6]; [8] 18%

OC1CN(Cc2ccccc2)C[C@@H]1O (some centres undefined)
active: [1]; [8] 99% | [2]; [8] 99% | [3]; [8] 99% | [4]; [8] 93% | [5]; [8] 99% | [6]; [8] 99%
inactive: [1]; [7] 8% | [1]; at 50.0 µM 23% | [2]; [7] 11% | [2]; at 50.0 µM -7.9% | [3]; [7] 10% | [3]; at 50.0 µM -4.5% | [4]; [7] 17% | [4]; at 50.0 µM 59.6% | [5]; [7] 11% | [5]; at 50.0 µM -0.5% | [6]; [7] 25% | [6]; at 50.0 µM 36.8%

Nc1c(C(=O)O)ccc(C(=O)O)c1C(=O)O
inactive: [1]; [7] -131% | [1]; [8] -173% | [1]; at 50.0 µM -5.95% and 2.45% | [2]; [7] -50% | [2]; [8] -53% | [2]; at 50.0 µM 14.1% and -1% | [3]; [7] -54% | [3]; [8] -67% | [3]; at 50.0 µM 25% and 3.8% | [4]; [7] -56% | [4]; [8] -60% | [4]; at 50.0 µM 3.75% and -23.4% | [5]; [7] -65% | [5]; [8] -79% | [5]; at 50.0 µM -2.6% and -5.8% | [6]; [7] -113% | [6]; [8] -123% | [6]; at 50.0 µM 33.5% and -12.9%

O/N=C(\CC(O)(C(F)(F)F)C(F)(F)F)c1cccc(Cl)c1
inactive: [1]; [7] 13% | [2]; [7] 17% | [3]; [7] 10% | [4]; [7] 8% | [5]; [7] 14% | [6]; [7] 26%
active: [1]; [8] 80% | [1]; at 50.0 µM 91% | [2]; [8] 98% | [2]; at 50.0 µM 93.6% | [3]; [8] 97% | [3]; at 50.0 µM 92.8% | [4]; [8] 95% | [4]; at 50.0 µM 89% | [5]; [8] 97% | [5]; at 50.0 µM 90.5% | [6]; [8] 97% | [6]; at 50.0 µM 89.3%

O=C1C=C(O)c2ccccc2C1=O.[Ag]
active: [1]; [7] 99% | [1]; [8] 99% | [1]; at 50.0 µM 88.8% and 99.5% | [2]; [7] 100% | [2]; [8] 99% | [2]; at 50.0 µM 75% and 99.5% | [3]; [7] 99% | [3]; [8] 99% | [3]; at 50.0 µM 96.4% and 99.4% | [4]; [7] 100% | [4]; [8] 99% | [5]; [7] 99% | [5]; [8] 99% | [5]; at 50.0 µM 86.3% and 99.3% | [6]; [7] 99% | [6]; [8] 99% | [6]; at 50.0 µM 87.5% and 99.2%
66.2% (inactive) and 99% (active): [4]; at 50.0 µM

O=C1c2cccc(NCCCNCCO)c2C(=O)c2cccc(NCCCNCCO)c21
inactive: [1]; [7] 33% | [1]; [8] 47% | [1]; at 50.0 µM 43.2% and 9.05% | [2]; [7] -8% | [2]; [8] 2% | [2]; at 50.0 µM 23.6% and 5.3% | [3]; [7] 26% | [3]; [8] 39% | [4]; [7] 30% | [4]; [8] 39% | [4]; at 50.0 µM 9% and 48.1% | [5]; [7] 13% | [5]; [8] 39% | [5]; at 50.0 µM -8.35% and 63.1% | [6]; [7] 15% | [6]; [8] 42%
12.7% (inactive) and 88.5% (active): [3]; at 50.0 µM
active: [6]; at 50.0 µM 81.5% and 83.4%

N#CNC1=NCOCN1
inactive: [1]; [7] -3% | [1]; [8] 6% | [1]; at 50.0 µM -1.6% and 21.8% | [2]; [7] 2% | [2]; [8] 10% | [2]; at 50.0 µM 22.4% and 1.35% | [3]; [7] 2% | [3]; [8] -9% | [3]; at 50.0 µM 13.8% and 8.55% | [4]; [7] 4% | [4]; [8] 11% | [4]; at 50.0 µM 13.3% and 18.8% | [5]; [7] -12% | [5]; [8] -3% | [5]; at 50.0 µM 10.1% and -8.85% | [6]; [7] 12% | [6]; [8] 9% | [6]; at 50.0 µM 64.4% and 18.4%

O=C(CC1(O)C(=O)Nc2ccccc21)c1ccc(Cl)c(Cl)c1 (centres undefined)
inactive: [1]; [7] -5% | [1]; [8] 26% | [2]; [7] -4% | [2]; [8] 29% | [2]; at 50.0 µM 39% | [3]; [7] 1% | [3]; [8] 41% | [4]; [7] -5% | [4]; [8] -12% | [5]; [7] -4% | [5]; [8] 31% | [6]; [7] -4% | [6]; [8] 31%
active: [1]; at 50.0 µM 84% | [3]; at 50.0 µM 73.4% | [4]; at 50.0 µM 72% | [5]; at 50.0 µM 77.2% | [6]; at 50.0 µM 88.3%
